Results reported in PubChem BioAssay (Tox21).
“And” between values parts separate entries of the source, which are not always exact repeats. Equal values may be shown once. Records with an inconclusive call do not appear. Where a call stands in place of a potency, no number is given. Where a structure was tested more than once in an assay, its records may differ in their call. The source made the active and inactive calls. The call rests on the fitted dose curve.

target: Retinoic acid receptor RXR-alpha (Homo sapiens) (UniProt P19793); assay: qHTS assay to identify small molecule agonists of the RXR signaling pathway (AID 1159527); settings: HEK293T RXRa-UAS-bla, beta-lactamase ratio, 16 h; series mostly up to 76.8 µM; further: nearly all actives have a fitted effect of over 35% in size
Excerpt: U.S. Tox21 Program National Center for Advancing Translational Sciences [NCATS] NIH Chemical Genomics Center [NCGC] U.S. Environmental Protection Agency [EPA] National Institutes of Environmental Health Sciences [NIEHS] National Toxicology Program [NTP] U.S. Food and Drug Administration [FDA] Tox21 Assay Overview: The Retinoid X receptor (RXR), a nuclear hormone receptor expressed in liver, spleen, placenta, epidermis, central nervous system. These receptors are able to form homo and heterodimers with other nuclear receptors and due to this heterodimerizing ability, RXR functions as master regulators producing diverse physiological effects. Three subtypes of RXR exist; alpha, beta and gamma. Retinoid X receptor alpha (RXR-alpha) has potential roles in metabolic signaling pathways, skin alopecia, dermal cysts, cardiac development, insulin sensitization etc. Therefore screening environmental chemicals on RXR-alpha signaling can be used for the studies focused on such therapeutic applications. For quantification of RXR-alpha ligands signaling, GeneBLAzer RXR alpha-UAS-bla HEK 293T (Life Technologies, Carlsbad, CA) cells containing a beta-lactamase reporter-gene under control of Retinoid X receptor-alpha response element were used to screen Tox21 10K library.
Tox21 Assay Protocol Summary: RXR-alpha HEK 293T cells were dispensed at 2,000 cells/6 uL of assay medium containing 2% charcoal-stripped FBS using a Multidrop Combi (ThermoFisher Scientific, Waltham, MA) dispenser. The assay was performed in black wall/clear-bottom 1536-well plates (Greiner Bio-One North America Inc. Monroe, NC). 9-cis retinoic acid was used as a positive control in the agonist mode screen. After the assay plates were incubated at 37 C and 5% CO2 for 5 hr, 23 nL of compounds dissolved in DMSO, positive controls or DMSO only were transferred to the assay plate by a Pintool station (Kalypsys, San Diego, CA). The assay plates were incubated at 37 C and 5% CO2 for 16 hr. One uL of LiveBLAzer B/G FRET substrate (Life Technologies) was added using a Flying Reagent Dispenser (Aurora Discovery, San Diego, CA) and the plates were incubated at room temperature for 2 hr. Fluorescence intensity (405 nm excitation, 460/530 nm emission) was measured using an Envision plate reader (PerkinElmer, Shelton, CT).
Potency means the concentration at half of the fitted maximal effect.

Sequence of Retinoic acid receptor RXR-alpha (Homo sapiens) (P19793 whole entry, looked up): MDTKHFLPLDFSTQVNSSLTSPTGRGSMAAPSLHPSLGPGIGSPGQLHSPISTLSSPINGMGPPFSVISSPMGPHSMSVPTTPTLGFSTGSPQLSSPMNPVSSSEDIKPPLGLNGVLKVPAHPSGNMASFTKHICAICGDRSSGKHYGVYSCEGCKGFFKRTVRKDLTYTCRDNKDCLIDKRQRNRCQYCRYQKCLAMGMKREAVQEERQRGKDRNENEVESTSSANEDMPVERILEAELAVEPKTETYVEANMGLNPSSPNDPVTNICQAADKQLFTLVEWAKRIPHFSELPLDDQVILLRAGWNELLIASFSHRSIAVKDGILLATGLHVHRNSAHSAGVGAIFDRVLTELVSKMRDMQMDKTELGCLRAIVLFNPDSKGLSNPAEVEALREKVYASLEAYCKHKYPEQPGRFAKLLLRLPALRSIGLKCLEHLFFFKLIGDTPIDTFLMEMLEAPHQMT

For `O=C(O)CCCCCCCCCCCC(=O)O`, which Potency is on record?
The Potency was “inactive”.

For `C/C=C/C(=O)N(CC)c1ccccc1C`, which Potency is on record?
The Potency was “inactive”.

For `O=C(O)COCCN1CCN(C(c2ccccc2)c2ccc(Cl)cc2)CC1` (stereo not given), which Potency is on record?
Its Potency is “inactive”.

`C=C[C@H]1CN2CC[C@H]1C[C@@H]2[C@@H](O)c1ccnc2ccc(OC)cc12` was tested. Which Potency did it give?
The Potency was “inactive”.

How did the Potency turn out when `CCC(=O)O[C@H]1[C@H](O[C@@H]2[C@@H](C)[C@H](O[C@H]3C[C@@](C)(OC)[C@@H](O)[C@H](C)O3)[C@@H](C)C(=O)O[C@H](CC)[C@@](C)(O)[C@H](O)[C@@H](C)C(=O)[C@H](C)C[C@@]2(C)O)O[C@H](C)C[C@@H]1N(C)C` was run?
Its Potency is “inactive”.

For `CC/C(=C(/CC)c1ccc(O)cc1)c1ccc(O)cc1`, which Potency is on record?
The Potency was “inactive”.

`C=CCNCC=C` was tested. Which Potency did it give?
The Potency was “inactive”.

How did the Potency turn out when `CC(=O)Oc1ccc(C(c2ccc(OC(C)=O)cc2)c2ccccn2)cc1` was run?
The Potency was “inactive”.

For `Nc1ccc(N)c(Cl)c1`, which Potency is on record?
The Potency was “inactive”.

Which Potency does the source give for `Cc1ccc(S(=O)(=O)NCl)cc1` here?
The Potency was “inactive”.

`CC(C)(Oc1ccc(Cl)cc1)C(=O)O` was tested. Which Potency did it give?
The Potency was “inactive”.

How did the Potency turn out when `CCCCCC=O` was run?
The Potency was “inactive”.

`CCCCCCCC/C=C\CCCCCCCC(=O)O` was tested. Which Potency did it give?
The Potency was “inactive”.

For `CCC/C=C/C=O`, which Potency is on record?
Its Potency is “inactive”.

For `Nc1ccc2c(O)cc(S(=O)(=O)O)cc2c1`, which Potency is on record?
Its Potency is “inactive”.

`CN(C)/N=N/c1nc[nH]c1C(N)=O` was tested. Which Potency did it give?
Its Potency is “inactive”.

With `c1ccc2ncccc2c1` as the molecule, how does the Potency read?
Its Potency is “inactive”.

Which Potency does the source give for `Nc1cc(Cl)c(N)c(Cl)c1` here?
Its Potency is “inactive”.

For `C[C@]12C=CC(=O)C=C1CC[C@H]1[C@@H]3C[C@@H](O)[C@](O)(C(=O)CO)[C@@]3(C)C[C@H](O)[C@@]12F`, which Potency is on record?
Its Potency is “inactive”.

`CCCCCCCCCCCCCO` was tested. Which Potency did it give?
The Potency was “inactive”.

For `O=C1CCc2ccccc2O1`, which Potency is on record?
Its Potency is “inactive”.

`CC(=O)OC(C)C` was tested. Which Potency did it give?
Its Potency is “inactive”.

Which Potency does the source give for `Cc1ccc([N+](=O)[O-])c(C)c1` here?
The Potency was “inactive”.

With `CC(=O)Nc1ccc2c(c1)Cc1cc(NC(C)=O)ccc1-2` as the molecule, how does the Potency read?
Its Potency is “inactive”.

Which Potency does the source give for `CC(=O)Oc1c(C)c(C)c2c(c1C)CC[C@@](C)(CCC[C@H](C)CCC[C@H](C)CCCC(C)C)O2` here?
The Potency was “inactive”.

`IC(I)I` was tested. Which Potency did it give?
The Potency was “inactive”.

How did the Potency turn out when `CC(C)=CCO` was run?
The Potency was “inactive”.

How did the Potency turn out when `CNC[C@H](O)c1ccc(O)c(O)c1` was run?
The Potency was “inactive”.

With `CCCCCCC(C)O` (stereo not given) as the molecule, how does the Potency read?
Its Potency is 17.7 µM (active) and inactive.

How did the Potency turn out when `Oc1c(Cl)ccc(Cl)c1Cl` was run?
Its Potency is “inactive”.

For `CC1(C)NC(=O)N(c2ccc([N+](=O)[O-])c(C(F)(F)F)c2)C1=O`, which Potency is on record?
The Potency was “inactive”.

For `CC[C@]12CCCN3CCc4c(n(c5ccccc45)[C@@](O)(C(=O)OC)C1)[C@@H]32`, which Potency is on record?
Its Potency is “inactive”.

How did the Potency turn out when `[O-]/[N+](=N\O)c1ccccc1` was run?
The Potency was “inactive”.

For `c1ccc2c(c1)ccc1cc3c(ccc4ccccc43)cc12`, which Potency is on record?
The Potency was “inactive”.

`COc1cc([C@H]2Oc3cc([C@H]4Oc5cc(O)cc(O)c5C(=O)[C@@H]4O)ccc3O[C@@H]2CO)ccc1O` was tested. Which Potency did it give?
The Potency was “inactive”.

For `COC(=O)c1ccc(C)cc1`, which Potency is on record?
Its Potency is “inactive”.

How did the Potency turn out when `Cc1ccc(/C(=C\CN2CCCC2)c2ccccn2)cc1` was run?
The Potency was “inactive”.

How did the Potency turn out when `CCCOCCO` was run?
Its Potency is “inactive”.

How did the Potency turn out when `C[N+](C)(C)CCO` was run?
The Potency was “inactive”.

How did the Potency turn out when `Cc1ccc(S(=O)(=O)O)cc1C` was run?
Its Potency is “inactive and 9.77 µM (active)”.
